Results from PubChem BioAssay AID1159580 (chemical genetic matrix, 2015).
In all, about 5,500 compounds went through this assay and about 2,000 (36%) were called active. About 18% were inconclusive and are not listed. Cut-off read from the data, not from the text of the source: active = normalized growth mostly below about 0.91 (no sharp cut-off); inconclusive = no clear call, values can overlap the other calls; inactive = mostly above about 0.92. The list shows a part of the results.

Assay: chemical genetic growth profiling, strain panel (AID 1159580);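 note: tested at 20 µM; growth read once vehicle control cultures reached saturation at 30 °C; 1 = growth at the plate median or of vehicle wells; lower values mean less growth of the strain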
Conditions: S. cerevisiae deletion strains, growth OD

Measured: normalized growth

CC(C)(C)CC(C)(C)c1ccc(OCCOCC[N+](C)(C)Cc2ccccc2)cc1
inactive: locus YJR043C, strain POL32, active compounds read low 1.03 | locus YKL009W, strain mrt4, active compounds read low 0.965 | locus YKL068W, active compounds read low 1.01 | locus YKL085W, strain MDH1 (second series), active compounds read low 1 | locus YKL085W, strain MDH1, active compounds read low 1 | locus YLR039C, strain RIC1, active compounds read low 0.781 | locus YLR058C, strain SHM2, active compounds read low 0.996 | locus YLR102C, strain apc9, active compounds read low 0.992 | locus YLR262C, strain YPT6, active compounds read low 0.832 | locus YLR268W, strain sec22, active compounds read low 0.974 | locus YLR330W, strain CHS5, active compounds read low 0.993 | locus YLR342W, strain FKS1 (second series), active compounds read low 0.998 | locus YLR371W, strain rom2, active compounds read low 0.992 | locus YLR418C, strain cdc73, active compounds read low 0.871 | locus YML016C, strain PPZ1, active compounds read low 1.01 | locus YML032C, strain rad52, active compounds read low 0.99 | locus YML124C, strain tub3, active compounds read low 0.989 | locus YMR078C, strain ctf18, active compounds read low 0.986 | locus YMR223W, strain ubp8, active compounds read low 0.989 | locus YMR263W, strain SAP30, active compounds read low 0.991 | locus YMR307W, strain GAS1, active compounds read low 1.06 | locus YNL067W, strain RPL9B, active compounds read low 0.977 | locus YNL233W, strain BNI4, active compounds read low 0.984 | locus YNL250W, strain rad50, active compounds read low 0.989 | locus YNL271C, strain bni1, active compounds read low 0.978 | locus YNL298W, strain CLA4, active compounds read low 1.01 | locus YNL307C, strain MCK1, active compounds read low 0.937 | locus YNR052C, strain pop2, active compounds read low 0.99 | locus YOL006C, strain TOP1, active compounds read low 0.864 | locus YOL012C, strain htz1 1.63 | locus YOL147C, strain pex11, active compounds read low 0.985 | locus YOR061W, strain CKA2, active compounds read low 1.01 | locus YOR069W, strain VPS5, active compounds read low 1.01 | locus YOR136W, strain idh2, active compounds read low 0.986 | locus YOR144C, strain elg1, active compounds read low 0.996 | locus YOR184W, strain ser1, active compounds read low 0.954 | locus YOR316C, strain cot1, active compounds read low 0.992 | locus YPL055C, strain LGE1, active compounds read low 0.98 | locus YPL241C, strain CIN2, active compounds read low 1 | locus YPR119W, strain clb2, active compounds read low 0.984 | locus YPR141C, strain kar3, active compounds read low 0.988 | locus YPR163C, strain tif3, active compounds read low 0.981 | locus YPR167C, strain met16, active compounds read low 1.01 | strain wtn01, active compounds read low 0.997
active: locus YJR066W, strain TOR1, active compounds read low 0.791 | locus YKL160W, strain elf1, active compounds read low 0.0818 | locus YKR001C, strain vps1, active compounds read low 0.686 | locus YKR026C, strain gcn3, active compounds read low 0.0715 | locus YKR091W, strain srl3, active compounds read low 0.0677 | locus YLL001W, strain dnm1, active compounds read low 0.064 | locus YLL026W, active compounds read low 0.059 | locus YLL041C, strain sdh2, active compounds read low 0.0644 | locus YLR027C, strain aat2, active compounds read low 0.0617 | locus YLR113W, strain HOG1, active compounds read low 0.166 | locus YLR221C, strain rsa3, active compounds read low 0.0654 | locus YLR258W, strain gsy2, active compounds read low 0.0637 | locus YLR262C, strain YPT6 (second series), active compounds read low 0.0738 | locus YLR320W, strain mms22, active compounds read low 0.08 | locus YLR342W, strain FKS1, active compounds read low 0.0831 | locus YLR357W, strain rsc2, active compounds read low 0.132 | locus YLR370C, strain arc18, active compounds read low 0.0619 | locus YLR384C, strain iki3, active compounds read low 0.0611 | locus YML120C, strain ndi1, active compounds read low 0.0599 | locus YMR058W, strain fet3, active compounds read low 0.0666 | locus YMR125W, strain sto1, active compounds read low 0.0985 | locus YMR129W, active compounds read low 0.0605 | locus YMR205C, strain PFK2, active compounds read low 0.112 | locus YMR231W, strain pep5, active compounds read low 0.0717 | locus YNL071W, strain lat1, active compounds read low 0.0629 | locus YNL183C, strain NPR1, active compounds read low 0.73 | locus YNL209W, strain ssb2, active compounds read low 0.0644 | locus YNL248C, strain rpa49, active compounds read low 0.0829 | locus YNL322C, strain KRE1 (second series), active compounds read low 0.0768 | locus YNR049C, strain mso1, active compounds read low 0.0601 | locus YOR001W, strain rrp6, active compounds read low 0.0755 | locus YOR070C, strain gyp1, active compounds read low 0.0589 | locus YOR080W, strain dia2, active compounds read low 0.0709 | locus YOR083W, strain WHI5, active compounds read low 0.0783 | locus YOR106W, strain vam3, active compounds read low 0.0737 | locus YOR231W, strain MKK1, active compounds read low 0.451 | locus YOR265W, strain rbl2, active compounds read low 0.0618 | locus YOR270C, strain vph1, active compounds read low 0.103 | locus YOR290C, strain snf2, active compounds read low 0.0712 | locus YPL051W, strain arl3, active compounds read low 0.0738 | locus YPL078C, strain atp4, active compounds read low 0.0749 | locus YPL106C, strain sse1, active compounds read low 0.108 | locus YPL240C, strain hsp82, active compounds read low 0.0673 | locus YPL256C, strain CLN2, active compounds read low 0.347
